# Screening results as filed in PubChem BioAssay.
# IL-1B inflam inh: inflammasome signaling inhibition, IL-1 beta readout. hit rate 4.7% among 360,000. THP-1 LPS/ATP IL-1B secretion, AlphaLISA, 16 h; active compounds read low. AID 743279. activity change, % at 57.5 µM; in the data active means activity change below about -50%; inconclusive means mostly about -30% to -49%
#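 Secreted IL-1B measured by AlphaLISA bead assay after 16 h compound exposure of THP-1 cells; compounds (final up to 57.5 uM) added 1 h before LPS (250 ng/mL) and ATP (1.25 mM) stimulation; lower signal means less secretion.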
# HT1080NT lethal: kills 2HG-producing HT-1080-NT fibrosarcoma cells; hit rate 1.6% among 360,000; Potency, µM (doses to about 46.1 µM), for the others: top-dose activity, negative = less viability, actives largely listed as cytotoxic; HT-1080-NT fibrosarcoma viability, CellTiter-Glo ATP luminescence, 48 h;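 further: NT is the 2HG producing partner of a matched IDH1 knockdown line; potency means the concentration at half of the fitted maximal effect; 0% = DMSO-treated cells and -100% = media-only wells without cells; nearly all actives have a fitted effect of over 55% in size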
#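 A 48-hour cytotoxicity screen used HT-1080-NT cells plated 2 hours before compound delivery. ATP-based CellTiter-Glo luminescence measured viability, normalized to DMSO and no-cell controls.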
# HT1080 IDH1KD tx: kills HT-1080 cells with IDH1 knockdown | Potency, µM (doses to about 46.1 µM), for inactives: at the top dose activity, negative = toxicity, hits mostly cytotoxic | HT-1080 IDH1 knockdown viability, ATP luminescence, 48 h | hit rate 2% among 360,000;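 further: potency means the concentration at half of the fitted maximal effect; 0% = DMSO wells and -100% = cell-free medium wells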
#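 In this qHTS, HT-1080 cells depleted of IDH1 are exposed for 48 h at 37 °C to compound titrations. Toxicity is scored from CellTiter-Glo luminescence, with DMSO as full viability and medium alone as none.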
# TDP1 cell noCPT: qHTS for Inhibitors of human tyrosyl-DNA phosphodiesterase 1 (TDP1): qHTS in cells in absence of CPT | hit rate 15% among 420,000 | DT40 Tdp1-/- hTDP1 cells, no CPT, ATP luminescence, 48 h | Potency, µM (doses to about 46.2 µM), without a hit: at the highest dose activity change, negative = growth inhibition, most hits filed as inhibitors; further: potency means the concentration at half of the fitted maximal effect; nearly all actives have a fitted effect of over 55% in size
#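 Cells were dispensed at 400 per well, compounds added by pin tool, plates incubated ≥48 hr at 37 °C, then CellTiter-Glo added for 30 min at room temperature before luminescence reading. Line: DT40 Tdp1-/- complemented with hTDP1; camptothecin omitted.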
# DT40 TDP1 CPT: DT40-hTDP1 cell growth loss with CPT | chicken DT40 Tdp1-/-;hTDP1 cells + 20 nM CPT, ATP luminescence, 48 h | Potency, µM (titrated, usually from 46.2 µM), without a hit: at the highest dose activity change, negative = growth inhibition, actives largely listed as inhibitors | hit rate 12% among 420,000 | AID 686979; further: potency means the concentration at half of the fitted maximal effect; nearly all actives have a fitted effect of over 55% in size
#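 Chicken DT40 Tdp1-/- cells stably complemented with human TDP1 were seeded at 400 cells/well in medium containing 20 nM camptothecin, exposed to pin-transferred compounds, and grown at 37 °C for at least 48 hr. Viability was read as ATP luminescence.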
# Numbers without * were called inactive; i = inactive; ? = inconclusive; · = no result given. Most compounds without a hit are left out; they make up all but 19% or so of the library. Unless noted, the call rests on the fitted dose curve; in most records, active means well fitted curve in the direction sought with a large enough effect; inconclusive means small, poorly fitted or top-dose-only effect, or another doubt; inactive means no such curve, though single readings can be large; an effect the other way counts as inactive or inconclusive. Unless noted, on the % scale 0 is the no-effect control and ±100 the full control effect.
SMILES,IL-1B inflam inh,HT1080NT lethal,HT1080 IDH1KD tx,TDP1 cell noCPT,DT40 TDP1 CPT
CN(C)c1cccc(C(=O)NNC(=O)CN2C(=O)C3CC=CCC3C2=O)c1 (centres undefined),-17,17%,7%,-8%,11%
CCC(=O)NN1CCc2cc3ccc(C)cc3nc21,21,4%,0%,7%,31%
O=C(CN1C(=O)NC2(CCCCC2)C1=O)NCc1cccs1,-2,3%,-2%,-22%,-4%
C=CCN1C(=O)C(CC(C)C)NC1=S (centres undefined),·,·,·,-13%,16%
CCN(C(=O)CSc1nnc(COc2cccc(C)c2)o1)c1nc(C)cs1,14,0%,8%,-22%,?
CC(C)[C@@H](CO)NC(=O)c1ccc2c3n(nc2c1)-c1ccccc1CO3,-9,?,?,?,?
O=C(CSc1cccc[n+]1[O-])Nc1cc2c(cc1Cl)C(=O)c1ccccc1C2=O,-6,-3%,-2%,?,21µM*
O=C(NCc1cccc(Cl)c1)c1cccc(OC2CCN(C(=O)C3CC3)CC2)c1,i,?,-12%,21µM*,29µM*
O=C(O)C(=Cc1ccc([N+](=O)[O-])cc1)c1cccc(Cl)c1,26,-2%,0%,?,8.2µM*
Cc1nnc(SCC(=O)N2CCN(c3ccccc3)CC2)n(N)c1=O,15,-1%,3%,-7%,10%
Cc1cc(C)cc(N2C(=O)CS(=O)(=O)C23C(=O)N(Cc2ccc(F)cc2)c2ccc(C)cc23)c1 (centres undefined),·,·,·,21µM*,18µM*
COc1ccc(-n2nc(C(=O)NCC(=O)N3CCC(C)CC3)c3ccccc3c2=O)cc1Cl,-6,-5%,-7%,?,?
CCN(CC)c1ccc(NC(=O)c2sc3ccccc3c2Cl)cc1,·,·,·,21µM*,21µM*
COc1ccc(C2C(C(=O)Nc3cc(OC)c(OC)c(OC)c3)c3ccccc3C(=O)N2C)cc1 (centres undefined),95,1.5µM*,1.5µM*,1.8µM*,1.5µM*
Cn1ccc2c(N3c4ccccc4CCc4ccccc43)cc3c(c21)C1CCC3O1 (centres undefined),19,?,18µM*,21µM*,23µM*
O=C(CN1C(=O)NC2(CCc3ccccc32)C1=O)NCCc1ccccc1 (centres undefined),5,11%,5%,-4%,2%
CC(C)C[C@H](NC(=O)c1[nH]cnc1C(=O)N[C@@H](C)C(=O)OC(C)(C)C)C(=O)OC(C)(C)C,-61*,?,?,12µM*,18µM*
Cc1ccc2c(Cl)cc(Cl)c(OCC(=O)Nc3cccc(S(=O)(=O)N(C)C)c3)c2n1,24,-1%,1%,21µM*,?
Cn1nc(C(=O)NNc2c(F)c(F)cc(F)c2F)c2ccccc2c1=O,42,-2%,-3%,1.5µM*,-16%
O=C1NC[C@H](Cc2ccccc2)N(CC2CCN(CCC34CC5CC(CC(C5)C3)C4)CC2)C1=O,-73*,-6%,-5%,?,21µM*
O=C(CCC1CCCCC1)NCCN1C2=NC[C@H](Cc3ccccc3)N2C[C@H]1Cc1ccc(O)cc1,-24,-8%,2%,18µM*,21µM*
Cc1cccc(SCC(=O)Nc2ccc3c(c2)OCCO3)c1,-4,17%,12%,-3%,-5%
CC(C)NCC(O)c1ccc(O)c(O)c1 (centres undefined),-25,?,10%,-24%,?
CC(=C/c1ccccc1)/C=N/NC(=O)c1nnn(-c2nonc2N)c1CN1CCC(C)CC1,-11,0%,-2%,18µM*,?
CCN(CC)C(=O)c1[nH]cnc1C(=O)N[C@@H](C)C(=O)OC(C)(C)C,24,4%,6%,-13%,-3%
SMILES,IL-1B inflam inh,HT1080NT lethal,HT1080 IDH1KD tx,TDP1 cell noCPT,DT40 TDP1 CPT
COc1ccc(CCNC(=O)c2cc(C3CC3)nc3c2cnn3C(C)C)cc1,-27,-12%,-7%,18µM*,?
CC1=C(C(=O)Nc2ccc(Cl)cc2)C(c2ccccc2)n2ncc(C(=O)Nc3ccccc3)c2N1 (centres undefined),·,·,·,15µM*,21µM*
O=C(NCC(=O)N1CCCCC1)c1sc2ccccc2c1Cl,?,7%,12%,-21%,-8%
C=CCc1c(C)nc(SCC(=C)C)[nH]c1=O,1,4%,1%,0%,1%
Cc1cccc(C(=O)Nc2nc(-c3ccc(Br)cc3)ns2)c1,·,·,·,?,-29%
COC(=O)CC1C(=O)NCCN1Cc1cn(-c2ccc(C)cc2)nc1-c1cccc(C)c1 (centres undefined),?,1%,-12%,?,-28%
CCOC(=O)C1CCN(CC(=O)Nc2ccc(S(=O)(=O)N3CCC(C)CC3)cc2)CC1,18,0%,0%,21µM*,?
CN(CCc1ccccn1)S(=O)(=O)c1ccc(F)cc1,15,2%,-1%,-21%,-10%
O=C(NC1c2ccccc2Oc2ccccc21)c1ccc([N+](=O)[O-])cc1,-13,0%,-7%,-25%,-2%
Cc1cc(N2CCCC2)nc2ccc(NC(=S)NC(C)C)cc12,-15,4%,10%,16µM*,?
Cc1ccc(S(=O)(=O)N2C3CCCCC3O[C@H]2CC(=O)OCc2ccccc2)cc1 (some centres undefined),12,2%,0%,?,?
CC1(C(=O)Nc2ccc3c(c2)OCCO3)CN(S(C)(=O)=O)CC(=O)N1CCc1ccccc1 (centres undefined),-23,-7%,-9%,6%,5%
CCOc1ccc(NC(=O)c2c(NC(=O)CNCCN3CCOCC3)sc3c2CCC3)cc1,-11,-4%,-23%,15µM*,?
COc1ccc(N2CCN(C(CNC(=O)OCc3ccccc3)c3ccco3)CC2)cc1 (centres undefined),-76*,-6%,-15%,?,?
O=[N+]([O-])c1cccc2nc3ccccc3c(NCCCn3ccnc3[N+](=O)[O-])c12,-102*,?,0.082µM*,0.18µM*,0.15µM*
Cc1cc(C)c2nc(N(CCCN(C)C)C(=O)c3ccc(S(=O)(=O)N4CCCCCC4)cc3)sc2c1,-96*,16µM*,16µM*,?,?
Cc1cc(C)n(-c2ccc(C(=O)Nc3cc(S(=O)(=O)N(C)C)ccc3Cl)cc2)n1,-24,-2%,-7%,?,16µM*
Nc1[nH]c(C(=O)c2ccccc2)c(-c2ccc(Cl)cc2)c1C(=O)NCc1ccccc1,12,0%,12%,-16%,-7%
COc1cccc(Nc2nc(-c3cccs3)nc3ccccc23)c1,-58*,16µM*,?,23µM*,?
Cc1ccc(-n2c(SCC(=O)NCCN3C(=O)CSC3=O)nnc2-c2ccccc2)cc1,0,-2%,-3%,0%,4%
CCOC(=O)c1sc(NC(=O)c2ccco2)c(C#N)c1C,11,-8%,-1%,-25%,-9%
CCN1C(=NCc2cc(OC)c(OC)c(OC)c2)N[C@@H](c2ccccc2)C(C(=O)OC)=C1C,-13,7%,3%,-16%,?
